Reference: PubChem BioAssay (Tox21)
Inconclusive results are not listed. The source made the active and inactive calls. The call rests on the fitted dose curve; in most records, active means well fitted cell-killing curve with a large enough effect in the repeat runs; inconclusive means weak or mixed curves, or effect the other way; inactive means no such curve, though single readings can be large or run the other way.

Assay: qHTS assay to identify small molecule antagonists of the glucocorticoid receptor (GR) signaling pathway - cell viability counter screen (AID 720693); further: nearly all actives have a fitted effect of over 55% in size
Conditions: GR-bla HeLa viability, CellTiter-Glo luminescence, 18 h, with 5 nM dexamethasone present; series mostly up to 58.5 µM

| Structure (SMILES) | outcome |
| --- | --- |
| Nc1ccn([C@@H]2O[C@H](CO)[C@@H](O)C2(F)F)c(=O)n1 | inactive |
| Clc1cc(Cl)c(Cl)nc1Cl | inactive |
| C=COC(=O)C(C)(CC)CCC(C)C (stereo not drawn) | inactive |
| CC1=NS(=O)(=O)c2cc(Cl)ccc2N1 | inactive |
| Cc1ccc(C(=O)c2ccc(CC(=O)O)n2C)cc1 | inactive |
| CN(C)CCN(C)CCN(C)C | inactive |
| CN(C)[C@@H]1C(=O)C(C(=O)NCN2CCCC2)=C(O)[C@@]2(O)C(=O)C3=C(O)c4c(O)cccc4[C@@](C)(O)C3C[C@@H]12 (stereo partly drawn) | inactive |
| C=C(C)C(=O)OCCOCCOCCOCCOC(=O)C(=C)C | inactive |
| CO[C@@]1(NC(=O)C(C(=O)O)c2ccc(O)cc2)C(=O)N2C(C(=O)O)=C(CSc3nnnn3C)CO[C@@H]21 (stereo partly drawn) | inactive |
| C[N+]1(C)CCCC(OC(=O)C(O)(c2ccccc2)c2ccccc2)C1 (stereo not drawn) | inactive |
| COc1cc(C(=O)NCc2ccc(OCCN(C)C)cc2)cc(OC)c1OC | inactive |
| CN1CCC(=C2c3ccccc3CCc3cccnc32)CC1 | inactive |
| NO | inactive |
| O=C(CO)[C@@H](O)[C@H](O)[C@H](O)CO | inactive |
| O=C(c1ccccc1)C1(O)CCCCC1 | inactive |
| CCCCc1nc(Cl)c(CO)n1Cc1ccc(-c2ccccc2-c2nn[nH]n2)cc1 | inactive |
| [O-][n+]1cccc(CO)c1 | inactive |

| Structure (SMILES) | outcome |
| --- | --- |
| CCCCCCCCCCCCCCCCCCO | inactive |
| CN1CCN(c2cc3c(nn2)Oc2ccccc2N3C)CC1 | inactive |
| OCCc1ccccn1 | inactive |
| Nc1ccn([C@@H]2O[C@H](CO)[C@@H](O)C2O)c(=O)n1 (stereo partly drawn) | inactive |
| COCCOC[C@H](CC1(C(=O)NC2CCC(C(=O)O)CC2)CCCC1)C(=O)Oc1ccc2c(c1)CCC2 (stereo partly drawn) | inactive |
| CC(=O)c1cnccn1 | inactive |
| CCCCc1ccc2c(n1)[C@@H](c1ccc(OC)cc1C[C@H](C)C(=O)O)[C@H](C(=O)O)[C@H]2c1ccc2c(c1)OCO2 | inactive |
| CNC(=O)Nc1ccc(Cl)c(Cl)c1 | inactive |
| O=C(O)c1cc(C(=O)O)cc(C(=O)O)c1 | inactive |
| COC(=O)Nc1ccc(Cl)c(Cl)c1 | inactive |
| CCC(C(=O)NC(=O)NC(C)=O)c1ccccc1 (stereo not drawn) | inactive |
| CCCCS(=O)(=O)N[C@@H](Cc1ccc(OCCCCC2CCNCC2)cc1)C(=O)O | inactive |
| CCC(C)(CN(C)C)OC(=O)c1ccccc1 (stereo not drawn) | inactive |
| OCCCCCO | inactive |
| Nc1ccn([C@@H]2O[C@H](CO)[C@@H](O)[C@@H]2O)c(=O)n1 | inactive |
| CC[N+](CC)(CC(=O)Nc1c(C)cccc1C)Cc1ccccc1 (tested in a mixture with another compound) | inactive |
